Test results taken from PubChem BioAssay (Tox21).
Where “and” joins values, the source holds several entries; their conditions need not be identical. Equal values may be shown once. Records with an inconclusive call do not appear. Calls of active or inactive are those of the source. Calls come from the whole dose curve; as a rule, active = well fitted curve in the direction sought with a large enough effect in the repeat runs; inconclusive = weak or mixed curves; inactive = no such curve, though single readings can be large; an effect the other way counts as inactive or inconclusive.

Columns and labels:
[1] = A CellTox Green Cytotoxicity Assay to monitor cytotoxicity in HEK293 cells - 40 hour (AID 1224871); note: nearly all actives have a fitted effect of over 45% in size
Summary of the method: (§1)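 Fluorescence from a DNA-binding dye excluded by viable cells was measured repeatedly in the same HEK293 wells (600 cells/well) during continuous compound exposure at 37 C. Each assay gives one read point: 0, 8, 16, 24, 32 or 40 h.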

[2] = qHTS RealTime-Glo MT Cell Viability Assay in HEK293 cells - 16 hour (AID 1224872); note: top concentration of the series differs between compounds; nearly all actives have a fitted effect of over 50% in size
Summary of the method: (§2)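 HEK293 cells were seeded at 600 cells/well together with NanoLuc luciferase and cell-permeant prosubstrate, preincubated 5 h at 37 C/5% CO2, then given compound in DMSO by pintool. Luminescence from viable-cell prosubstrate reduction was read repeatedly over 40 h.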

[3] = qHTS RealTime-Glo MT Cell Viability Assay in HepG2 cells - 8 hour (AID 1224873); note: nearly all actives have a fitted effect of over 55% in size
Summary of the method: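 HepG2 cells mixed with RealTime-Glo MT reagents (NanoLuc plus cell-permeant prosubstrate) were seeded at 600 cells/well, incubated 5 h at 37 C/5% CO2, then pinned with compounds in DMSO; nonlytic luminescence tracked viability during 40 h treatment.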

[4] = qHTS RealTime-Glo MT Cell Viability Assay in HEK293 cells - 40 hour (AID 1224874); conditions: RealTime-Glo luminescence; max response: hits give low values; note: nearly all actives have a fitted effect of over 50% in size
Summary of the method: (§3)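 Luminescence, which tracks viable cell number through reduction of the prosubstrate to a NanoLuc substrate, was read over continuous 37 C culture. Cells (600/well) were premixed with reagent and rested 5 h before 23 nL of compound in DMSO was pinned.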

[5] = A CellTox Green Cytotoxicity Assay to monitor cytotoxicity in HEK293 cells - 24 hour (AID 1224875); note: series mostly up to about 77 µM; nearly all actives have a fitted effect of over 45% in size
Summary of the method: as §1

[6] = A CellTox Green Cytotoxicity Assay to monitor cytotoxicity in HepG2 cells - 16 hour (AID 1224876); note: nearly all actives have a fitted effect of over 45% in size
Summary of the method: (§4)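 Real-time cytotoxicity: fluorescence of a cell-impermeant cyanine dye binding DNA of dead HepG2 cells, measured repeatedly (0–40 h) during compound exposure at 37 C. Cells seeded 600/well with reagent, dosed after 5 h.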

[7] = qHTS RealTime-Glo MT Cell Viability Assay in HepG2 cells - 32 hour (AID 1224877); note: nearly all actives have a fitted effect of over 55% in size
Summary of the method: (§5)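 HepG2 cells were seeded at 600 cells/well together with NanoLuc luciferase and a cell-permeant prosubstrate, preincubated 5 h at 37 C/5% CO2, then pin-dosed with compounds in DMSO. Nonlytic luminescence from viable cells was read at each time point.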

[8] = A CellTox Green Cytotoxicity Assay to monitor cytotoxicity in HepG2 cells - 24 hour (AID 1224878); note: nearly all actives have a fitted effect of over 45% in size
Summary of the method: as §4

[9] = A CellTox Green Cytotoxicity Assay to monitor cytotoxicity in HepG2 cells - 40 hour (AID 1224879); note: nearly all actives have a fitted effect of over 40% in size
Summary of the method: as §4

[10] = qHTS RealTime-Glo MT Cell Viability Assay in HEK293 cells - 0 hour (AID 1224880)
Summary of the method: as §3

[11] = A CellTox Green Cytotoxicity Assay to monitor cytotoxicity in HEK293 cells - 32 hour (AID 1224881); note: nearly all actives have a fitted effect of over 40% in size
Summary of the method: as §1

[12] = A CellTox Green Cytotoxicity Assay to monitor cytotoxicity in HepG2 cells - 0 hour (AID 1224882); note: nearly all actives have a fitted effect of over 35% in size
Summary of the method: as §4

[13] = A CellTox Green Cytotoxicity Assay to monitor cytotoxicity in HepG2 cells - 32 hour (AID 1224883); note: nearly all actives have a fitted effect of over 50% in size
Summary of the method: as §4

[14] = A CellTox Green Cytotoxicity Assay to monitor cytotoxicity in HEK293 cells - 8 hour (AID 1224884); note: nearly all actives have a fitted effect of over 35% in size
Summary of the method: as §1

[15] = qHTS RealTime-Glo MT Cell Viability Assay in HEK293 cells - 24 hour (AID 1224886); note: top concentration of the series differs between compounds; nearly all actives have a fitted effect of over 50% in size
Summary of the method: as §2

[16] = qHTS RealTime-Glo MT Cell Viability Assay in HEK293 cells - 8 hour (AID 1224887)
Summary of the method: as §3

[17] = A CellTox Green Cytotoxicity Assay to monitor cytotoxicity in HEK293 cells - 16 hour (AID 1224888); note: nearly all actives have a fitted effect of over 35% in size
Summary of the method: as §1

[18] = qHTS RealTime-Glo MT Cell Viability Assay in HepG2 cells - 0 hour (AID 1224889); note: nearly all actives have a fitted effect of over 50% in size
Summary of the method: as §5

[19] = A CellTox Green Cytotoxicity Assay to monitor cytotoxicity in HepG2 cells - 8 hour (AID 1224890); note: nearly all actives have a fitted effect of over 45% in size
Summary of the method: as §4

[20] = qHTS RealTime-Glo MT Cell Viability Assay in HepG2 cells - 16 hour (AID 1224885); note: nearly all actives have a fitted effect of over 50% in size
Summary of the method: as §5
% is set by controls: 0 for no effect and ±100 for the full control effect.

CN1N=C(C(N)=O)CCC1=O
inactive: Potency [1] | Potency [2] | Potency [3] | max response [4] 0.803% | Potency [5] | Potency [6] | Potency [7] | Potency [8] | Potency [9] | Potency [10] | Potency [11] | Potency [12] | Potency [13] | Potency [14] | Potency [15] | Potency [16] | Potency [17] | Potency [18] | Potency [19]

N[C@H]1CN(c2c(F)cc3c(=O)c(C(=O)O)cn(C4C[C@H]4F)c3c2Cl)CC12CC2 (some centres undefined)
inactive: Potency [1] | Potency [2] | Potency [3] | max response [4] 11.4% | Potency [5] | Potency [6] | Potency [7] | Potency [8] | Potency [9] | Potency [11] | Potency [12] | Potency [13] | Potency [14] | Potency [20] | Potency [15] | Potency [16] | Potency [17] | Potency [18]

COCCc1ccc(OCC(O)CNC(C)C)cc1 (centres undefined)
inactive: Potency [1] | Potency [2] | Potency [3] | max response [4] 1.31% and -8.11% | Potency [5] | Potency [6] | Potency [7] | Potency [8] | Potency [9] | Potency [10] | Potency [12] | Potency [13] | Potency [14] | Potency [15] | Potency [16] | Potency [17] | Potency [18] | Potency [19]

CCCc1cc(C(N)=S)ccn1
inactive: Potency [1] | Potency [2] | Potency [3] | max response [4] 2.82% | Potency [5] | Potency [6] | Potency [8] | Potency [9] | Potency [10] | Potency [11] | Potency [12] | Potency [13] | Potency [14] | Potency [20] | Potency [15] | Potency [16] | Potency [17] | Potency [18] | Potency [19]

COC(=O)c1ccc(C)cc1C1=NC(C)(C(C)C)C(=O)N1 (centres undefined)
inactive: Potency [1] | Potency [2] | Potency [3] | max response [4] 5.2% | Potency [5] | Potency [6] | Potency [8] | Potency [9] | Potency [10] | Potency [11] | Potency [12] | Potency [13] | Potency [14] | Potency [20] | Potency [15] | Potency [16] | Potency [17] | Potency [18] | Potency [19]

O=C(O)CNC(=O)c1ccc([N+](=O)[O-])cc1
inactive: Potency [1] | Potency [2] | Potency [3] | max response [4] -0.136% | Potency [5] | Potency [6] | Potency [8] | Potency [9] | Potency [10] | Potency [11] | Potency [12] | Potency [13] | Potency [14] | Potency [20] | Potency [15] | Potency [16] | Potency [17] | Potency [18] | Potency [19]

Nc1ccccc1S(=O)(=O)O
inactive: Potency [1] | Potency [2] | Potency [3] | max response [4] 0.0936% | Potency [5] | Potency [6] | Potency [8] | Potency [9] | Potency [10] | Potency [11] | Potency [12] | Potency [13] | Potency [14] | Potency [20] | Potency [15] | Potency [16] | Potency [17] | Potency [18] | Potency [19]

N#Cc1ccc(C2CCCc3cncn32)cc1 (centres undefined)
inactive: Potency [1] | Potency [2] | Potency [3] | max response [4] 8.46% | Potency [5] | Potency [6] | Potency [8] | Potency [9] | Potency [10] | Potency [11] | Potency [12] | Potency [13] | Potency [14] | Potency [20] | Potency [15] | Potency [16] | Potency [17] | Potency [18] | Potency [19]

CN1CCN(c2cc3c(cc2F)c(=O)c(C(=O)O)cn3-c2ccc(F)cc2)CC1
inactive: Potency [1] | Potency [2] | Potency [3] | max response [4] -0.934% | Potency [5] | Potency [6] | Potency [7] | Potency [8] | Potency [9] | Potency [11] | Potency [12] | Potency [13] | Potency [14] | Potency [20] | Potency [15] | Potency [16] | Potency [17] | Potency [18] | Potency [19]
